± gives the standard deviation.
How the values were obtained:
Conditions in all cases: modulator concentration 10 µM
[1] = tested on: RAW-Dual (murine macrophage reporter line); assay: NF-kB reporter (SEAP) activity fold change vs agonist alone; higher = enhanced NF-kB activity
In short: (§1)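 Compound reached 10 μM final in each well by pin transfer, onto RAW-Dual murine macrophage reporter cells seeded at 50 000 per well in 384-well plates. After 1 hour at 37 °C, the cells were stimulated overnight with a PRR agonist. SEAP in the supernatant was read with QUANTI-Blue at 620 nm absorbance for NF-κB, and Lucia luciferase was read with QUANTI-Luc luminescence for IRF. Each signal was turned into fold change against the mean agonist-only control on the same plate, and two replicate plates were averaged with propagated errors.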

[2] = tested on: RAW-Dual (murine macrophage reporter line); assay: IRF reporter (Lucia luciferase) activity fold change vs agonist alone; higher = enhanced IRF activity
In short: as §1

[3] = tested on: RAW-Dual (murine macrophage reporter line); assay: viability score (confluency relative to resting cells, overnight) (fraction); higher = more viable, active = viable (0.7 or more)
In short: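 A compound met the cutoff when both of two confluency masks exceeded 70% of resting cells. Those masks were made with IncuCyte software from IncuCyte images of RAW-Dual macrophages treated overnight at 10 μM final. This is the basis of the viability score, which is confluency relative to resting cells.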

[4] = agonist: CpG ODN 1826 0.5 ug/mL

| Compound | NF-kB reporter [1, 4] | NF-kB reporter ([1]; agonist: LPS 0.1 ug/mL) | NF-kB reporter ([1]; agonist: MPLA […]) | IRF reporter ([2]; agonist: 3'3'-cGAMP 10 ug/mL) | IRF reporter ([2]; agonist: LPS 0.1 ug/mL) | IRF reporter ([2]; agonist: MPLA […]) | viability score [3] |
| --- | --- | --- | --- | --- | --- | --- | --- |
| CC(C)CN(C[C@@H](O)[C@H](Cc1ccccc1)NC(=O)O[C@H]1CCOC1)S(=O)(=O)c1ccc(N)cc1 | 1.51 ± 0.36 | 1.4 ± 0.43 | 1.63 ± 0.097 | 0.918 ± 0.028 | 1.29 ± 0.33 | 1.22 ± 0.14 | 0.998 (active) |
| O=C(CSc1nc(-c2ccccc2)c(-c2ccccc2)o1)N1CCOCC1 | 1.03 ± 0.081 | 1.02 ± 0.079 | 0.903 ± 0.054 | 0.954 ± 0.045 | 1.31 ± 0.11 | 1.2 ± 0.12 | 0.996 (active) |
| COc1ccc(C(=O)Nc2sc3c(c2C(N)=O)CCC(C)C3)c(OC)c1 (stereo unspecified) | 1.09 ± 0.11 | 1.08 ± 0.067 | 0.947 ± 0.058 | 0.907 ± 0.068 | 1.5 ± 0.2 | 1.22 ± 0.11 | 1.01 (active) |
| COC(=O)Nc1nc2ccc(S(=O)c3ccccc3)cc2[nH]1 (stereo unspecified) | 1.1 ± 0.065 | 1.04 ± 0.11 | 1.12 ± 0.059 | 0.279 ± 0.081 | 0.924 ± 0.11 | 0.536 ± 0.18 | 1.01 (active) |
| CC(=NNC(=O)COc1ccc(Cl)cc1[N+](=O)[O-])c1cccc(Br)c1 | 0.961 ± 0.091 | 1.11 ± 0.064 | 0.89 ± 0.053 | 0.983 ± 0.032 | 1.47 ± 0.22 | 1.19 ± 0.22 | 1 (active) |
| CC(C)CSc1nnc2c(n1)[nH]c1ccccc12 | 1.06 ± 0.083 | 1.01 ± 0.072 | 0.967 ± 0.039 | 0.955 ± 0.2 | 1.05 ± 0.047 | 0.885 ± 0.14 | 0.998 (active) |
| Cc1ccc(-n2ncc3c(=O)n(CC=Cc4ccccc4)cnc32)cc1C | 0.969 ± 0.086 | 1.1 ± 0.089 | 0.96 ± 0.091 | 1.03 ± 0.061 | 1.19 ± 0.12 | 1.06 ± 0.34 | 0.984 (active) |
| CCc1cc(=O)oc2cc(OCC(=O)OC(C)C)ccc12 | 0.827 ± 0.064 | 0.857 ± 0.042 | 1.11 ± 0.096 | 1.04 ± 0.048 | 1.44 ± 0.096 | 1.73 ± 0.24 | 1 (active) |
| COc1ccc(C=Nn2cnnc2)cc1COc1cc(C)c(Cl)cc1C(C)C | 0.854 ± 0.088 | 0.761 ± 0.04 | 0.984 ± 0.095 | 1.21 ± 0.11 | 1.03 ± 0.06 | 1.3 ± 0.11 | 0.995 (active) |
| Cc1nc2sccn2c(=O)c1CCN1CCC(=C(c2ccc(F)cc2)c2ccc(F)cc2)CC1 | 0.91 ± 0.1 | 1 ± 0.061 | 0.901 ± 0.053 | 0.92 ± 0.056 | 1.12 ± 0.18 | 1.01 ± 0.15 | 1 (active) |
| O=Cc1cn(CCOc2ccc(Cl)cc2)c2ccccc12 | 1.45 ± 0.12 | 0.883 ± 0.07 | 1.62 ± 0.06 | 0.685 ± 0.057 | 0.773 ± 0.081 | 0.613 ± 0.12 | 0.93 (active) |
| COC(=O)c1ccc(C=NN=C2C(=O)Nc3ccccc32)cc1 | 0.968 ± 0.069 | 1.05 ± 0.09 | 0.995 ± 0.028 | 0.527 ± 0.028 | 1.09 ± 0.053 | 1.13 ± 0.11 | 0.998 (active) |
| O=C(C=Cc1ccccc1)NC(NC(=S)Nc1cccc(O)c1)C(Cl)(Cl)Cl (stereo unspecified) | 0.835 ± 0.074 | 0.803 ± 0.1 | 0.972 ± 0.099 | 0.737 ± 0.024 | 1.25 ± 0.23 | 1.3 ± 0.28 | 1.03 (active) |

— the supplement of paper PMC10646978
